From PubChem BioAssay
LEDGF integ inh: blocks HIV-1 LEDGF/p75-dependent DNA integration; 0.64% of 370,000 active; TR-FRET IN-LEDGF/p75 DNA integration, Eu/Cy5; inhibition, % at 3.7 µM; AID 743269;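 active means inhibition above the screen-wide mean plus 3 SD, cut at about 13% in these data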;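 further: signal is the Cy5 over europium emission ratio at 671 and 618 nm; 0% = plate median of compound wells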
ABHD5-PLIN5 inh: ABHD5-PLIN5 protein interaction inhibition; Q00G26+Q8WTS1; Split G. princeps luciferase complementation, luminescence, 4 h; inhibition, % at 4 µM; 0.78% of 360,000 active; AID 602281;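 active means inhibition above the mean inhibition across every tested compound plus 3 SD, cut at about 22% in these data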;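 further: 0% = DMSO only wells and the 100% control is not disclosed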
rCAG binder: r(CAG) repeat RNA binding; 1.3% of 370,000 active; inhibition, % at 3 µM; TO-PRO-1 dye displacement fluorescence; AID 651821;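 active means inhibition above the plate cutoff, the mean of all test compounds on that plate plus 3 SD, cut at about 35% in these data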;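 further: 0% = DMSO alone and 100% = 100 µM mitoxantrone as full dye displacement; higher means more dye released from RNA so lower well fluorescence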
MBD2 inh: inhibitors of human MBD2 binding to methylated oligonucleotide; TR-FRET; inhibition, % at 4.4 µM; 0.31% of 370,000 active; AID 686964; in the data active means inhibition above about 13%
Target sequence (Q9UBB5 whole entry, looked up): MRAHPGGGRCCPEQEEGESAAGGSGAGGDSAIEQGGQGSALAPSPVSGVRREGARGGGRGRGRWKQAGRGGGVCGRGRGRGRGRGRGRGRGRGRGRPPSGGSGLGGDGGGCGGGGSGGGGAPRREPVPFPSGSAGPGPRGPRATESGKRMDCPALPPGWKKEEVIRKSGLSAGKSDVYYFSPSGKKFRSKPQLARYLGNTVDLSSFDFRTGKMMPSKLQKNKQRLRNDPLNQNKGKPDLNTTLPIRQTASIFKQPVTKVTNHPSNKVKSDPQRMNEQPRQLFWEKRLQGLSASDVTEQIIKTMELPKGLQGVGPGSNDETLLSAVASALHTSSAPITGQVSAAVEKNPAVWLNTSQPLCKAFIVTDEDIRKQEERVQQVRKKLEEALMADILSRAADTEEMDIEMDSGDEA
PRMT1 inh: PRMT1 (human) inhibition, primary screen | Q99873 | inhibition, % at 2.79 µM | 1.3% of 370,000 active | recombinant PRMT1, activity-based probe fluorescence polarization;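 active means inhibition above about 21% made by adding two undisclosed values, limit read from the data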
UHRF1 binding: UHRF1 methyl-DNA binding inhibition | UHRF1 binding to methylated oligo, TR-FRET | inhibition, % at 4.4 µM | 0.75% of 370,000 active | AID 687016 | Q96T88;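 further: UHRF1 SRA domain binding a hemimethylated CpG hairpin DNA probe; 0% = median of test compound wells and 100% = reference inhibitor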
PRMT1 inh conf: confirmation of human PRMT1 inhibitors. shares compounds with PRMT1 inh. recombinant His-PRMT1, activity-based probe fluorescence polarization. inhibition, % at 2.79 µM. 42% of 3,300 active. AID 687036;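 active means mean inhibition across replicates above the hit cutoff derived for the earlier primary screen, cut at about 22% in these data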
UHRF1 DNA bind: counter-screen for MBD2 inhibitors: human UHRF1 methylated DNA binding inhibitors | inhibition, % at 4.4 µM | 25% of 1,000 active | UHRF1 binding to methylated oligonucleotide, TR-FRET | shares compounds with MBD2 inh;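 further: UHRF1 SRA domain binding a labeled hemimethylated CpG hairpin DNA; 0% = vehicle only and 100% = reference inhibitor with vehicle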
MBD2 DBD conf: MBD2-DBD methyl-DNA binding inhibition, TR-FRET confirmation; shares compounds with MBD2 inh; TR-FRET MBD2-DBD binding to methylated oligonucleotide; inhibition, % at 4.4 µM; 26% of 1,000 active; in the data active means inhibition above about 14%
Active calls of the source: *. The list is not random: actives were taken first. Their share in the collection is about 4.1%. Unless noted, no stated cut-off is given here; in the data, active means inhibition above about 21%; inactive means the rest.

Screening O=C(O)CC(Sc1n[nH]c(=S)s1)C(=O)O (centres undefined) returned LEDGF integ inh 3, ABHD5-PLIN5 inh 5, rCAG binder -2, MBD2 inh -2, PRMT1 inh 27*, UHRF1 binding 3 and PRMT1 inh conf 17.
Screening COc1ccc(C(=O)OCCN2CCN(C3CN(Cc4cn(Cc5cccc(C)c5)nn4)S(=O)(=O)C3)CC2)cc1OC (centres undefined) returned LEDGF integ inh -5, rCAG binder 3, MBD2 inh 10, PRMT1 inh -1 and UHRF1 binding 14.
O=C(Nc1cccnc1)c1ccc(Cl)c(S(=O)(=O)N2CCCCC2)c1 was read as LEDGF integ inh 2, ABHD5-PLIN5 inh -6, rCAG binder -4, MBD2 inh -1, PRMT1 inh 2 and UHRF1 binding 1.
Screening COC(=O)C1=C(C)NC(=S)NC1c1ccc(-c2cc(Cl)ccc2Cl)o1 (centres undefined) returned LEDGF integ inh 0, ABHD5-PLIN5 inh 5, rCAG binder 15, MBD2 inh -4, PRMT1 inh 70*, UHRF1 binding 2 and PRMT1 inh conf 19.
Screening COc1ccc(CN(C)CC2CCCN(CCc3ccccc3C)C2)cc1O (centres undefined) returned LEDGF integ inh 1, ABHD5-PLIN5 inh 2, rCAG binder -12, MBD2 inh 4, PRMT1 inh 0 and UHRF1 binding 0.
For C=CCn1c(NCCO)nc2sc3c(c2c1=O)CCC3 the results were LEDGF integ inh 0, ABHD5-PLIN5 inh 1, rCAG binder 6, MBD2 inh 0, PRMT1 inh 33*, UHRF1 binding 3 and PRMT1 inh conf 1.
`Brc1ccc(-c2csc3[n+]2CCCCC3)cc1` gave LEDGF integ inh -2, ABHD5-PLIN5 inh -2, rCAG binder 3, MBD2 inh 7, PRMT1 inh 28*, UHRF1 binding 2 and PRMT1 inh conf 1.
For CCC(C(=O)Nc1ccccc1N1CCCC1)c1ccccc1F (centres undefined) the results were LEDGF integ inh -1, rCAG binder -2, MBD2 inh -4, PRMT1 inh 0 and UHRF1 binding 0.
Screening COc1ccc(N2CCN(CCCNC(=O)Cn3c(=O)c4cccn4c4cccnc43)CC2)c(OC)c1 returned LEDGF integ inh 3, MBD2 inh 5, PRMT1 inh 0 and UHRF1 binding 3.
CC[n+]1c(/C=C2/C=C(C)CC(C)C2)sc2ccccc21 (centres undefined) was read as LEDGF integ inh 1, ABHD5-PLIN5 inh -3, rCAG binder 14, MBD2 inh -7, PRMT1 inh 28*, UHRF1 binding -5 and PRMT1 inh conf 13.
Cc1cc(C)c2c(=O)n(CC(=O)Nc3ccc(Br)c(C)c3)sc2n1 was read as LEDGF integ inh 1, ABHD5-PLIN5 inh 7, rCAG binder 6, MBD2 inh 0, PRMT1 inh 93*, UHRF1 binding 0 and PRMT1 inh conf 97*.
For CCN(CC)CCN1C(=O)c2cccc3cc(N)cc(c23)C1=O the results were LEDGF integ inh 3, ABHD5-PLIN5 inh 6, rCAG binder -24, MBD2 inh 14*, PRMT1 inh 25*, UHRF1 binding -3, PRMT1 inh conf 22*, UHRF1 DNA bind -1 and MBD2 DBD conf 8.
`COC(=O)C1CN(C2CC2)CCS(=O)(=O)N1Cc1cn(Cc2ccccc2)nn1` (centres undefined) gave LEDGF integ inh 7, rCAG binder 2, MBD2 inh 12, PRMT1 inh -3 and UHRF1 binding 12.
`FC(F)(F)c1ccccc1Cc1c(-c2ccco2)nc2c3ccccc3ccn12` gave LEDGF integ inh 1, rCAG binder 19, MBD2 inh 13*, PRMT1 inh 32*, UHRF1 binding 21, PRMT1 inh conf 23*, UHRF1 DNA bind 14 and MBD2 DBD conf 8.
Screening O=S(=O)(Nc1ccc(-c2nc3cccnc3s2)cc1)c1cccs1 returned LEDGF integ inh 0, ABHD5-PLIN5 inh -1, rCAG binder 8, MBD2 inh 6, PRMT1 inh -6 and UHRF1 binding -1.
COCCNC(=O)c1ccc(C)c(S(=O)(=O)Nc2ccc(C)cc2)c1 was read as LEDGF integ inh 3, ABHD5-PLIN5 inh -1, rCAG binder -6, MBD2 inh -1, PRMT1 inh 36*, UHRF1 binding -1 and PRMT1 inh conf 0.
For Cc1ccc(/C=C/C(=O)OCC(=O)NCCc2ccc(S(N)(=O)=O)cc2)o1 the results were LEDGF integ inh 0, ABHD5-PLIN5 inh 2, rCAG binder 4, MBD2 inh 1, PRMT1 inh 5 and UHRF1 binding 5.
COc1cccc2c1C(=O)c1c(O)c3c(c(O)c1C2=O)CC(O)(C(=O)CO)CC3OC1CC(N(C)C)C(O)C(C)O1 (centres undefined) was read as LEDGF integ inh 13, ABHD5-PLIN5 inh 9, rCAG binder -8, MBD2 inh 113*, PRMT1 inh 193*, UHRF1 binding 97*, PRMT1 inh conf 148*, UHRF1 DNA bind 99* and MBD2 DBD conf 111*.
O=C(O)CCc1ccc(-c2cccs2)n1-c1ccc(C(=O)O)cc1 was read as LEDGF integ inh 5, ABHD5-PLIN5 inh 21, rCAG binder 6, MBD2 inh -2, PRMT1 inh 37*, UHRF1 binding 5 and PRMT1 inh conf 10.
For Cc1cc(C(=O)Nc2ccc(C(=O)O)cc2)c(C)o1 the results were LEDGF integ inh 3, ABHD5-PLIN5 inh -7, rCAG binder 1, MBD2 inh -2, PRMT1 inh -4 and UHRF1 binding 4.
For COc1cccc2c1C(=O)c1c(O)c3c(c(O)c1C2=O)C[C@@](O)(C(C)=O)C[C@@H]3O[C@H]1C[C@H](N)[C@H](O)[C@H](C)O1 the results were LEDGF integ inh 4, ABHD5-PLIN5 inh 11, rCAG binder 6, MBD2 inh 107*, PRMT1 inh 163*, UHRF1 binding 91*, PRMT1 inh conf 169*, UHRF1 DNA bind 98* and MBD2 DBD conf 110*.
Screening COc1ccccc1CNC1CCC12CCC(c1ccccc1)CC2 (centres undefined) returned LEDGF integ inh -2, MBD2 inh -1, PRMT1 inh 2 and UHRF1 binding 0.
C=CCN1[C@@H](C)COc2cccc(N3CCSCC3)c2S1(=O)=O was read as LEDGF integ inh 2, rCAG binder 0, MBD2 inh -1, PRMT1 inh 0 and UHRF1 binding 2.
